# Screening data: PubChem BioAssay, National Center for Advancing Translational Sciences (NCATS)
# IL1B secr inh: qHTS for Inhibitors of Inflammasome Signaling: IL-1-beta AlphaLISA Primary Screen. THP-1 LPS/ATP IL-1B secretion, AlphaLISA, 16 h; active compounds read low. activity change, % at 57.5 µM. actives 4.7% (n = 360,000). AID 743279, 2014; in the data active means activity change below about -50%; inconclusive means mostly about -30% to -49%
#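 THP-1 cells pretreated 1 hr with compounds (up to 57.5 uM final), then stimulated with LPS (250 ng/mL final) plus ATP (1.25 mM final); secreted IL-1B measured by AlphaLISA after 16 hr, decreased signal indicating inhibition.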
# RORg inh: qHTS for inhibitors of ROR gamma transcriptional activity; Nuclear receptor ROR-gamma (Mus musculus), P51450; Drosophila S2 Gal4-RORgamma UAS-luciferase reporter, 20 h; Potency, µM (highest dose often 53.6 µM), for the others: at the highest dose activity change, negative = inhibition, actives largely listed as inhibitors; actives 5.4% (n = 310,000); further: potency means the concentration at half of the fitted maximal effect; nearly all actives have a fitted effect of over 60% in size
# Target sequence (P51450 whole entry, looked up, the tested form may be a part): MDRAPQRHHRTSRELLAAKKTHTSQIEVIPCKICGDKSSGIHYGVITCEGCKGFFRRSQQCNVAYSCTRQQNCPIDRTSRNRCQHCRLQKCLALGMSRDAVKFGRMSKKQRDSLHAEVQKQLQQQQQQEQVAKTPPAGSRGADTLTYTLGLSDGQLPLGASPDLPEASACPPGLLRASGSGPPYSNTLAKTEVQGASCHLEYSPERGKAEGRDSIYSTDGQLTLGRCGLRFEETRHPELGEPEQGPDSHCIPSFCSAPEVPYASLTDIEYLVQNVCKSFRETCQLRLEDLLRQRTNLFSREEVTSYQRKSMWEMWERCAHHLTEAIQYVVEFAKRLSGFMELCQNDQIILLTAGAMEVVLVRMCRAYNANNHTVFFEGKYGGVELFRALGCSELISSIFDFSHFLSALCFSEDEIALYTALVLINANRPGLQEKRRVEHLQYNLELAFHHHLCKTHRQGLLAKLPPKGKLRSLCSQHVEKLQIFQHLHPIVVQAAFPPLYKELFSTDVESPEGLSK
#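 Stable Schneider cell line, Gal4 DNA-binding domain fused to ROR gamma, UAS-luciferase. Cmpd 1 hr RT → CuSO4 700 uM final → 20 hr RT → luciferase reagent 10 min → luminescence.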
# TDP1 cell noCPT: qHTS for Inhibitors of human tyrosyl-DNA phosphodiesterase 1 (TDP1): qHTS in cells in absence of CPT; Potency, µM (series often up to 46.2 µM), without a hit: at the top dose activity change, negative = growth inhibition, hits mostly inhibitors; AID 686978, 2013; DT40 Tdp1-/- hTDP1 cells, no CPT, ATP luminescence, 48 h; actives 15% (n = 420,000); further: potency means the concentration at half of the fitted maximal effect; nearly all actives have a fitted effect of over 55% in size
#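 Camptothecin absent (DMSO only). Human TDP1-complemented DT40 knockout cells, 400 cells/well, 37 °C for minimum 48 hr; ATP measured via CellTiter-Glo, 30 min dark incubation, luminescence.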
# VP16 counter: VP16 counterscreen qHTS for inhibitors of ROR gamma transcriptional activity; AID 2546, 2010; Potency, µM (series often up to 53.6 µM), inactives show at the highest dose activity, negative = inhibition, hits mostly inhibitors; Drosophila S2 Gal4-VP16 UAS-luciferase, luminescence, 20 h; actives 3.5% (n = 310,000);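 further: Gal4-VP16 expression switched on by copper sulfate through the metallothionein promoter; potency means the concentration at half of the fitted maximal effect; nearly all actives have a fitted effect of over 50% in size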
# ELG1 DNA repair: qHTS screen for small molecules that inhibit ELG1-dependent DNA repair in human embryonic kidney (HEK293T) cells expressing luciferase-tagged ELG1; HEK293T ELG1-luciferase reporter, luminescence, 16 h; DNA damage induced by 5-fluorouridine; Potency, µM (doses to about 46.1 µM), for inactives: at the highest dose activity change, negative = inhibition, usual class: inhibitors; actives 2.3% (n = 330,000); AID 504467, 2011; further: potency means the concentration at half of the fitted maximal effect; nearly all actives have a fitted effect of over 55% in size
#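 Overnight (16 hr) co-exposure of 2,000 cells/well to 5-fluorouridine and compound at 37 °C preceded detection. Luciferase was quantified via ONE-Glo luminescence; loss of signal denotes inhibition.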
# DT40 TDP1 CPT: qHTS for Inhibitors of human tyrosyl-DNA phosphodiesterase 1 (TDP1): qHTS in cells in presence of CPT. Potency, µM (top dose mostly 46.2 µM), for the others: at the highest dose activity change, negative = growth inhibition, most hits filed as inhibitors. AID 686979, 2013. chicken DT40 Tdp1-/-;hTDP1 cells + 20 nM CPT, ATP luminescence, 48 h. actives 12% (n = 420,000); further: potency means the concentration at half of the fitted maximal effect; nearly all actives have a fitted effect of over 55% in size
#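 Cell growth measured by CellTiter-Glo luminescence after a minimum 48 h, 37 C compound exposure with 20 nM CPT in Tdp1-knockout DT40 cells stably expressing hTDP1, seeded 400/well; qHTS titration format.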
# The depositor's hits bear a star; u = inconclusive; x = not tested or not shown. The list is not random: actives were taken first. Their share in the collection is about 21%. Unless noted, the call rests on the fitted dose curve; in most records, active means well fitted curve in the direction sought with a large enough effect; inconclusive means small, poorly fitted or top-dose-only effect, or another doubt; inactive means no such curve, though single readings can be large; an effect the other way counts as inactive or inconclusive. On the % scale 0 is the no-effect control and ±100 the full control effect.
SMILES,IL1B secr inh,RORg inh,TDP1 cell noCPT,VP16 counter,ELG1 DNA repair,DT40 TDP1 CPT
O=C(NC1CCCCC1)c1ccc(CSc2nc3cccnc3n2Cc2ccc(F)cc2)cc1,x,x,13µM*,x,x,u
CCCc1nc(SCC(=O)Nc2ccc(N3CCOCC3)cc2)c2ccccc2n1,3,u,5.2µM*,-20%,u,u
C[C@H](CO)N1C[C@H](C)[C@@H](CN(C)C(=O)c2cccnc2)Oc2ncc(Br)cc2C1=O,6,x,4%,x,x,1%
CC(C)C[C@H](NC(=O)c1[nH]cnc1C(=O)N[C@@H](Cc1ccccc1)C(=O)OC(C)(C)C)C(=O)OCc1ccccc1,-6,7.9µM*,23µM*,u,16%,u
CCC(=O)Nc1cccc(NC(=O)c2ccc3c(c2)OCCO3)c1,-23,15%,-29%,4%,u,u
O=C(Nc1ccc(Cl)cc1)P(=O)(O)c1ccccc1,15,x,-1%,x,x,4%
O=C(NCC1OCCc2ccccc21)c1ccc(NC(=O)c2cccc(Br)c2)cc1 (stereo unspecified),18,u,7.3µM*,u,-18%,7.3µM*
CCOC(=O)c1ccc(-c2ccc(-c3cc(=O)oc4cc(OC)c(OC)c(OC)c34)cc2)cc1,6,4%,18µM*,-7%,-4%,18µM*
O=C(/C=C(\O)c1ccccc1)c1ccccc1O,x,4.5µM*,8.2µM*,4.5µM*,x,16µM*
CCc1ccc(CNC(=O)c2ccc(NC(=O)N3CC(C)Sc4ccccc43)cc2)cc1 (stereo unspecified),x,x,9.2µM*,x,x,10µM*
O=C1NC[C@H](CCCCN2C[C@H](Cc3ccc(O)cc3)N(CCc3ccc(O)cc3)C(=O)C2=O)N(CCc2ccc(O)cc2)C1=O,36,x,1%,x,x,7%
Cc1ccc(NC(=O)Cn2c(=O)c3cc(Cl)ccc3n3nncc23)cc1,x,x,-26%,x,x,-2%
Cc1ccc(OCC(=O)N(C)CC(=O)NCc2ccco2)c(Br)c1,4,x,-29%,x,u,4%
CCCN(Cc1cc2cccc(C)c2[nH]c1=O)C(=O)c1cccc(OC)c1,-9,x,16µM*,x,x,u
CCn1nccc1C(=O)Nc1cccc(C)c1C,-3,9%,5%,7%,12%,13%
Cc1ccc2nc(NCc3ccccc3)c(C=NCc3ccccc3)c(=O)n2c1,13,47%,-23%,7%,u,1%
CCOC(=O)Cc1nnc(NCc2ccccc2)c2ccccc12,0,19%,-1%,-1%,u,-26%
O=C(CCc1ccccc1)NC1(Cc2ccccc2)CCN(CCc2cccs2)C1=O (stereo unspecified),u,x,u,x,-30%,u
Nc1cc(=O)[nH]c(SCc2cccc(Cl)c2)n1,84,11%,u,7%,u,23µM*
CC1Nc2ncnc(N3CCN(c4ccccc4)CC3)c2N(Cc2ccc(Br)cc2)C1=O (stereo unspecified),u,x,21µM*,x,u,u
O=C(Cc1ccc(NC(=O)C2CCCN(C(=O)C3CCCCC3)C2)cc1)Nc1cccc(C(=O)N2CCCC2)c1 (stereo unspecified),24,x,u,x,x,29µM*
